Screens: PubChem, several laboratories
Anthrax LF inh2: Bacillus anthracis LF protease inhibitors, primary screen, biochemical, multiplex microsphere, MLPCN library | hit rate 0.12% among 360,000 | Lethal factor (Bacillus anthracis), P15917 | inhibition, % at 10 µM | multiplex microsphere protease cleavage assay | AID 588501, 2011; note: plate controls were buffer without enzyme for full effect and enzyme alone for no effect
Target sequence (P15917 whole entry, looked up): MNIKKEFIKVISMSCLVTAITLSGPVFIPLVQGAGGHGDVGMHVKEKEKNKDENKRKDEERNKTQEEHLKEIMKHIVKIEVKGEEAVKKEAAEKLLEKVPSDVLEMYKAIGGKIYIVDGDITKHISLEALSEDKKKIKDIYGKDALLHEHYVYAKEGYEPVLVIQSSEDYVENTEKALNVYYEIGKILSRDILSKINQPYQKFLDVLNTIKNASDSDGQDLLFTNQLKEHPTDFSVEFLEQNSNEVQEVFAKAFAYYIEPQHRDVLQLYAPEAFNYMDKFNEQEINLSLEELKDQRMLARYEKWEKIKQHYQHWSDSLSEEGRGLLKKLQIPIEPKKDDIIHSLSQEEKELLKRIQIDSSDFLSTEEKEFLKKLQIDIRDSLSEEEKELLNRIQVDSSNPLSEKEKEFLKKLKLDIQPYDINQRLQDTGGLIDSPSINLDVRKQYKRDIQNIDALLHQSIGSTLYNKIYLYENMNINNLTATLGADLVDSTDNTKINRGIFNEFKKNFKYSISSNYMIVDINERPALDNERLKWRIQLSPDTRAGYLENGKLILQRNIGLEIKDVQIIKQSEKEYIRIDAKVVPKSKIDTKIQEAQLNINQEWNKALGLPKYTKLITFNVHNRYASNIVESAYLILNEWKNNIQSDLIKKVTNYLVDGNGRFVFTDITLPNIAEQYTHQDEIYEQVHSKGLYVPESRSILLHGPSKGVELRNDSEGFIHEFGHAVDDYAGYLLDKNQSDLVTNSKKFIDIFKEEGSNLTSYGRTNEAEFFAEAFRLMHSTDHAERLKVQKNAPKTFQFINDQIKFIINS
BoNT-A LC inh2: BoNT/A light chain protease inhibitors, primary screen, biochemical, flow cytometry, MLPCN library. multiplex microsphere protease substrate cleavage. inhibition, % at 10 µM. hit rate 0.17% among 360,000; note: plate controls were buffer without enzyme for full effect and enzyme alone for no effect
BoNT-F LC inh: BoNT/F light chain protease inhibitors, primary screen, biochemical, flow cytometry, MLPCN library | Botulinum neurotoxin type F light chain protease (Clostridium botulinum) | Multiplex microsphere protease cleavage assay | inhibition, % at 10 µM | hit rate 0.22% among 360,000 | AID 588497, 2011; in the data active = inhibition above about 35%, passing the limit was not always enough; inconclusive = no clear call, values can overlap the other calls; note: plate controls were buffer without enzyme for full effect and enzyme alone for no effect
PriA SSB inh: inhibitors of Klebsiella pneumoniae PriA binding to SSB C-terminal tail, primary screen, biochemical, AlphaScreen; AlphaScreen SSBct-PriA binding, biotinylated peptide; inhibition, % at 33 µM; hit rate 0.6% among 430,000; AID 1272365, 2023; in the data active = inhibition mostly above about 37%, no sharp cut-off; inactive = mostly below about 20%;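 note: plate controls were negative control peptide for no effect and reference peptide for full effect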
Bead autofluor: flagged as autofluorescent in microsphere protease counterscreen | hit rate 3.1% among 360,000 | compound autofluorescence counterscreen, microsphere flow cytometry; stronger effect = higher value | fluorescence intensity (concentration not given with the values) | AID 624483; in the data active = fluorescence intensity above about 16000; inconclusive = no clear call, values can overlap the other calls
An asterisk follows results filed as active; ? = inconclusive; . = no result shown. This is a sample that favours compounds with a hit; in the whole collection about 3.1% have one here. Cut-off read from the data, not from the text of the source, unless noted: active = inhibition above about 30%; inconclusive = no clear call, values can overlap the other calls; inactive = below that.

SMILES	Anthrax LF inh2	BoNT-A LC inh2	BoNT-F LC inh	PriA SSB inh	Bead autofluor
COC(=O)c1cc(OC)c(OC)cc1NC(=O)/C=C/c1ccco1	.	.	.	13	.
CCOC(=O)c1ccc2c(c1)N(CC(=O)N1CCCC1)C(=O)C(C)(C)O2	-2	?	-4	-15	23746*
O=C(CCS(=O)(=O)c1ccccc1)NC[C@@](O)(c1cccs1)C1CC1	.	.	.	-14	.
CCOC(=O)c1ccc(NC(=O)CC2C(=O)Nc3c(C)c(-c4ccc(OC)cc4)nn32)cc1 (configuration not stated)	.	.	.	1	.
C#CCn1c(=NC(=O)c2ccn(C)n2)sc2ccccc21	.	.	.	-6	.
CCn1cc(C(=O)c2cccs2)c2ccccc21	-9	-4	-4	-21	16945*
COc1ccc(Nc2nc(N)nc(CSc3nncn3C)n2)cc1	-4	-1	2	-16	16635*
COc1ccc(Cn2c(=O)c3nccnc3n(Cc3cc(C)ccc3C)c2=O)cc1	.	.	.	-11	.
CCOC(=O)c1cc(C#N)c(NCc2ccccc2)nc1C	-3	-1	-11	-10	11823
Cc1ccc(/C=C/c2ccc(N(C)C)cc2)[n+](C)c1	0	-5	?	-2	6826
O=S(=O)(c1cccc(S(=O)(=O)N2CCCC2)c1)c1cccc(S(=O)(=O)N2CCCC2)c1	-3	?	-4	1	21252*
CCCN(CCC)S(=O)(=O)c1ccc(C(=O)N2CCCc3ccccc32)cc1	-2	0	0	-13	22837*
COC(=O)[C@H](CCSC)NC(=O)Nc1ccc(C)c(C)c1	2	4	5	-11	21760*
Cc1nn(-c2ccccc2)c(C)c1C(=O)OCC(=O)N1CCN(S(=O)(=O)c2ccccc2)CC1	-3	?	1	-5	21834*
CSc1nnnn1-c1c(C)cccc1C	-4	-1	1	2	4505
Cc1cc(-n2c(=O)c(C#N)cc3c(=O)n4ccccc4nc32)no1	-1	0	3	-5	8488
O=[N+]([O-])c1c(C(Cl)Cl)nn(-c2ccccc2)c1N1CCCC1	0	-1	3	50*	7130
Nc1nonc1-n1nnc(C(=O)NN=Cc2ccco2)c1CSc1ccccc1	.	.	.	8	.
CCOc1ccc(C)cc1S(=O)(=O)Nc1ccc2c(c1)CCC(=O)N2C	.	.	.	-10	.
N#C/C(=C/c1ccc(Sc2nc3ccccc3[nH]2)o1)c1cccc(F)c1	-2	0	-2	-13	23920*
O=C(Nc1ncc(Cc2ccc(SC(F)F)cc2)s1)c1ccccc1	-4	2	3	-11	21972*
O=C(Cc1ccc2c(c1)OCO2)Nc1ccn2nccc2c1	.	.	.	0	.
CCCC(=O)c1c(O)[nH]c(=O)[nH]c1=O	2	-1	-2	-8	22341*
COc1ccc(CNC(=O)c2sc(=S)n(-c3ccc(OC)cc3)c2N)cc1	-4	2	1	0	19355*
Cc1cccc(-n2c(Cc3cccn3C)nnc2SCC(=O)N2CCN(c3ccccc3)CC2)c1C	.	.	.	36*	.
SMILES	Anthrax LF inh2	BoNT-A LC inh2	BoNT-F LC inh	PriA SSB inh	Bead autofluor
CCCOc1ccc(-c2nnc(-c3ccco3)o2)cc1	1	0	1	-17	21565*
CN(C)C(=O)C1CCNCC1	.	.	.	39*	.
C#CC(CC)(CC)NC(=O)/C=C/C(=O)O	32*	1	?	-2	?
O=S(=O)(c1cccc(Cl)c1)N1CCCC1	-1	-1	-2	-9	24145*
CN1CCN(S(=O)(=O)c2ccc(NC(=O)C(C)(C)C)cc2)CC1	-1	?	3	-14	22681*
O=C(OCc1ccc(C(=O)c2ccccc2)cc1)c1cccc(-c2nnc(-c3ccccc3)o2)c1	-3	-2	-16	-1	13281
CCOC(=O)c1nnn(-c2nonc2N)c1CN1CCCCCC1	-2	1	4	-9	16135*
O=[N+]([O-])c1ccncc1Br	.	.	.	-4	.
O=C1C2C3C=CC(C3=C(c3ccccc3)c3ccccc3)C2C(=O)N1Cc1ccccc1 (configuration not stated)	-4	0	-8	-2	3178
CC(C)(C)c1ccc(C(=O)NC(Cc2ccccc2)C(=O)O)cc1 (configuration not stated)	-2	-1	-2	.	22268*
CC(=O)Nc1nonc1C(=O)N1CCC(C)CC1	0	5	4	1	20925*
Cc1ccc(NC(=O)CCC(=O)OCC(=O)c2ccc(Oc3ccc([N+](=O)[O-])cc3)cc2)c(C)c1	-1	-1	1	-5	17075*
O=C(NNC(=S)Nc1ccc(Cl)c(Cl)c1)c1ccccn1	3	1	7	92*	5174
CCOC(=O)c1sc(NC(=O)C(C)SCc2ccco2)c(C(=O)OCC)c1C (configuration not stated)	.	.	.	-19	.
CSc1cccc(NC(=O)Cn2c(C)cc(C)c(S(=O)(=O)c3ccccc3)c2=O)c1	.	.	.	-3	.
O=C(NCc1ccco1)c1noc2c1CCCC2	0	0	2	1	11017
Cc1c(Br)cc(C(=O)NC2CCCCC2)c(C)c1C	0	?	-2	-9	23067*
Cc1ccc(CNc2nc3ccccc3n3cnnc23)cc1	0	-1	-6	98*	4350
c1ccc(-c2nn(-c3ccccc3)[n+](-c3ccccc3)n2)cc1	-2	0	-4	-1	4052
O=C(c1ccccc1F)N1CCN(c2ccccc2)CC1	3	2	1	10	19300*
COc1ccc(N2C(=O)CSC2c2ccc3c(c2)OCO3)c(OC)c1 (configuration not stated)	-4	-1	1	-10	4172
C1N2CN3CN1CN(C2)C3	-6	-1	-1	-9	6217
CCc1ccc(NC(=O)c2cc(-c3ccco3)on2)cc1	-1	-2	-3	-11	24283*
COc1cccc(-c2nnn(CC(=O)NC3CCCC3)n2)c1OC	-5	-1	0	-5	16511*
COC(=O)Cc1cc(=O)n(-c2nc3ccccc3[nH]2)[nH]1	-3	1	-1	75*	15981
SMILES	Anthrax LF inh2	BoNT-A LC inh2	BoNT-F LC inh	PriA SSB inh	Bead autofluor
Cc1ccc(Oc2cc(C)nc(-c3ccccc3O)n2)cc1	1	0	-8	-76	2993
c1ccc(-c2nn[nH]n2)cc1	-14	?	?	-11	4346
Cc1noc(C)c1CSc1nnc(-c2ccccc2)n1N	-5	1	-14	-2	3531
C=CCn1c(COc2ccc(F)cc2)nnc1SCC(=O)NC1CC1	-4	4	9	-12	5417
O=C(NCCOc1ccccc1)NCC1CCN(c2ncccn2)CC1	.	.	.	-18	.
COc1ccc(-c2cc(C3CCN(c4ccc(C(C)=O)cc4[N+](=O)[O-])CC3)[nH]n2)cc1	-12	0	-1	16	5963
COc1cc2ccccc2cc1C(=O)N(CCN(C)C)c1nc2ccc(C)cc2s1	-3	-1	4	36	4419
